Screens from PubChem.
Only some compounds are listed: those with a hit (about 1.6% of all), similar ones and a draw of the others.
gsp agonist: activates gsp, the McCune-Albright syndrome mutation. gsp mutant cells, cAMP HTRF, 30 min. Potency, µM (series often up to 76.9 µM), for inactives: top-dose activation (cAMP increase), actives largely listed as activators. actives 0.13% (n = 340,000). AID 624287; active = well fitted activation curve with a large enough effect; inconclusive = small, poorly fitted or top-dose-only effect, or another doubt; inactive = no such curve, though single readings can be large or run the other way; cell line not stated here;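 note: phosphodiesterase inhibitor Ro 20-1724 added with compounds to block cAMP breakdown; nearly all actives have a fitted effect of over 60% in size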
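Cells stably selected in G418 were plated at 2000/well, grown 16-24 hr, then given compounds in DMSO with the PDE inhibitor […] (300 uM solution added) for 30 min at 37C; cAMP was read by HTRF.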
FUS yeast rescue: rescues growth of FUS-expressing yeast | S. cerevisiae FUS-expressing, growth rescue, OD600, 24 h | Potency, µM (top dose mostly 76.6 µM), actives largely listed as activators | actives 0.24% (n = 390,000) | AID 1347120;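 note: plate controls were DMSO vehicle for no effect and reference control for full effect; nearly all actives have a fitted effect of over 55% in size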
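Read-out: OD at 600 nm after 24hr at 30C, reporting rescue of FUS-induced yeast toxicity. Cells at OD 0.005 in galactose (2%) minimal medium; compounds tested in a dilution series; CP55940 titration from 92uM final as control.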
ALOX12 inh: inhibitors of human 12S-lipoxygenase ALOX12. actives 1.1% (n = 580,000). Potency, µM (top dose mostly 108 µM), without a hit: top-dose activity change, negative = inhibition, hits mostly inhibitors. purified 12hLO, xylenol orange hydroperoxide absorbance. P18054; note: % is set by controls: 0 for no effect and ±100 for the full control effect
Target sequence (P18054 whole entry, looked up): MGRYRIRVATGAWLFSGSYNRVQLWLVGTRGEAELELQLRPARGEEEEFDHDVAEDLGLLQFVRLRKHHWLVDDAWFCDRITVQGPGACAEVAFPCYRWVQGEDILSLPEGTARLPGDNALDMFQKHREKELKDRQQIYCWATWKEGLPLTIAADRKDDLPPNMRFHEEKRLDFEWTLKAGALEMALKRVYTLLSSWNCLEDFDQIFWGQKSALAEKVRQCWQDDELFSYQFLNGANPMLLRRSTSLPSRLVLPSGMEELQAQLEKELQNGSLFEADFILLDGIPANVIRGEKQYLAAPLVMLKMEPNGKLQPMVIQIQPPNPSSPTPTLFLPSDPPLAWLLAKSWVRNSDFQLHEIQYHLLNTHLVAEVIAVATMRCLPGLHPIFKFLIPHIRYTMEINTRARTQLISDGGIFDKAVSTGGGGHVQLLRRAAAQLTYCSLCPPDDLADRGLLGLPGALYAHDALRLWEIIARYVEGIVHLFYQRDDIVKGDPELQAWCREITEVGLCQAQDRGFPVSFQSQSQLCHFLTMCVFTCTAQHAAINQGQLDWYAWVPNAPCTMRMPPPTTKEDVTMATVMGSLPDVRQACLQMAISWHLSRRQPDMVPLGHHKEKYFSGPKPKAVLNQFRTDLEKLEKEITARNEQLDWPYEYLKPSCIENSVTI
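Purified human 12hLO (150 nM final) in 25 mM Hepes, 0.01% Triton X-100, pH 7.0 was preincubated 15 min at room temperature with compound. Then 40 uM arachidonic acid was added, 30 min. Hydroperoxide was read by Fe-XO absorbance ratio 573/405 nm.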
gsp antag: gsp mutant antagonism; actives 0.4% (n = 340,000); gsp-mutant cells, cAMP HTRF, 30 min; AID 624288; Potency, µM (titrated, usually from 76.9 µM), for inactives: top-dose activity change, negative = inhibition, usual class: inhibitors; calls by dose curve; cell line not stated here;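 note: intracellular cAMP measured with PDE inhibitor Ro 20-1724 present during compound exposure; % is set by controls: 0 for no effect and ±100 for the full control effect; nearly all actives have a fitted effect of over 65% in size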
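G418-selected cells were plated in DMEM/10% FBS for 16-24 h at 37C, then treated with compounds plus the PDE inhibitor […] (300 uM solution added) for 30 min at 37C. Intracellular cAMP was measured by HTRF after 30 min lysis at room temperature.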
Mito fusion act: inhibitors of mitochondrial division or activators of mitochondrial fusion; S. cerevisiae fusion-defective mutant growth rescue, CellTiterGlo 48 h; Potency, µM (titrated, usually from 46.1 µM), for inactives: at the highest dose growth rescue (activation), usual class: activators; actives 0.23% (n = 320,000); AID 485298; note: % of control where 0% means no effect; nearly all actives have a fitted effect of over 45% in size
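Luminescent cell viability in 1536-well qHTS format served as the measure of rescued growth in ts fusion-mutant S. cerevisiae cultured on non-fermentable YPEG for 48 hours at 37C.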
Numbers without * were called inactive; i = inactive; ? = inconclusive; / = no result given; ! = not active in a repeat; [ ] = remark or other dose. Unless noted, calls come from the whole dose curve; as a rule, active = well fitted curve in the direction sought with a large enough effect; inconclusive = small, poorly fitted or top-dose-only effect, or another doubt; inactive = no such curve, though single readings can be large; an effect the other way counts as inactive or inconclusive. Potency is the fitted concentration of half-maximal effect.

SMILES | gsp agonist | FUS yeast rescue | ALOX12 inh | gsp antag | Mito fusion act
COc1ccccc1OCCCc1c(C)n[nH]c1C | 0% | i | -6% | -1% | -21%
N#CC1=C(S)N(c2ccccc2)C(c2ccc(-c3ccc(Cl)c(Cl)c3)o2)NC1=O (configuration not stated) | ? | i | 18µM* | -2% | 5%
COCCCNC(=S)NNC(=O)CC(c1ccccc1)c1ccccc1 | / | / | -19% | / | /
COc1ccc2c(C)cc(SCC(=O)N(C)C3CCCCC3)nc2c1 | / | / | 3% | / | /
Cc1cc2c(=Cc3ccc(N(C)C)cc3)c3ccccc3n2[n+]1C | ? | / | -57% | ? | /
COc1ccc(N=C2S/C(=C\c3ccc(OC(C)C(=O)O)c(OC)c3)C(=O)N2CCc2c[nH]c3ccccc23)cc1 (configuration not stated) | -25% | i | ? | 35µM* | 10%
O=C(C1=Cc2sc3c(c2CS1)CCCC3)N1CCC2(CC1)OCCO2 | / | / | 35µM* | / | /
O=c1oc2ccccc2c(NC2CCCC2)c1NS(=O)(=O)c1ccccc1Cl | / | / | 0% | / | /
COc1ccccc1N1CCN(C(=O)CCNS(=O)(=O)c2ccc3[nH]c(=O)ccc3c2)CC1 | / | / | -38% | / | /
Cc1cccc([C@H]2[C@@H]3C=CCC[C@@H]3C(=O)N2Cc2ccccc2)c1 | / | i | 28µM* | -10% | /
Cc1ccc2c(=O)n3c(nc2c1)C(C)NC(=O)c1cccnc1-3 (configuration not stated) | 32µM* | i | 0% | / | /
Cc1nn(C)c2c1c(-c1ccccc1)cc(=O)n2CC(=O)NC(C)c1ccccc1 (configuration not stated) | / | i | 45µM* | / | /
CCc1c(C)sc(NC(=O)c2ccc(Cl)cc2)c1C#N | / | / | -65% | / | /
CN(C(=O)CCc1ccsc1)C1CCCCC1 | / | / | -8% | / | /
Cc1cc(C)c2c(n1)sc1c(-c3ccccc3)c(C#N)c(N)nc12 | -52% | i | ? | -8% | 18%
Cc1ccc(C(=O)Nc2ccc(S(=O)(=O)O)c3cc(S(=O)(=O)O)cc(S(=O)(=O)O)c23)cc1NC(=O)c1cccc(NC(=O)Nc2cccc(C(=O)Nc3cc(C(=O)Nc4ccc(S(=O)(=O)O)c5cc(S(=O)(=O)O)cc(S(=O)(=O)O)c45)ccc3C)c2)c1 | / | / | -14%[57.4 µM] | / | 16µM*
CCOc1ccccc1OCc1nn2c(C3COc4ccccc4O3)nnc2s1 (configuration not stated) | / | / | 7.1µM* | / | /
COc1ccc(CNC(=S)NCc2ccc(OC)cc2)cc1 | -39% | i | ? | 1% | -1%
CC(C)(C)NC(=O)CSc1nc2c(c(C(F)(F)F)c1C#N)CCCC2 | / | / | 3% | / | /
Cc1cc(C)c2c(-n3cccc3)nn(CC(=O)Nc3ccc(Cl)cc3)c2n1 | / | / | -36% | / | /
Cc1c(C(=O)N2CCCCC2C)sc2ncnc(N3CCc4ccccc4C3)c12 (configuration not stated) | 6%[15.4 µM] | i | -5% | 11µM* | 2%
COCC(C)NC(=O)CSc1nnc(-c2cccc(S(=O)(=O)N3CCCCC3)c2)o1 (configuration not stated) | 10%[15.4 µM] | i | 3% | 11µM* | -2%
Cc1ccccc1NC(=O)Cn1c(=O)c2c(ncn2CCC(C)C)n(Cc2ccccc2)c1=O | / | / | -25% | / | /
COC(=O)[C@@]12C[C@@H](CC(=O)NCc3cccc(C(F)(F)F)c3)C(=O)N(Cc3ccc4c(c3)OCO4)C1=CCC(C)(C)C2 | / | ? | -23% | / | /
O=C(Nc1ccccc1N1CCN(C(=O)c2ccc(Cl)cc2)CC1)c1ccc2c(c1)OCO2 | 22% | ? | 0% | -10% | 13µM*
SMILES | gsp agonist | FUS yeast rescue | ALOX12 inh | gsp antag | Mito fusion act
NC(N)=NC(N)=Nc1ccc2ccccc2c1 | -1% | i | 10% | 11% | 32µM*
Cc1ccsc1CN1CCCN(S(=O)(=O)c2ccccc2)CCC(=O)NCC1 | / | / | 12% | / | /
Fc1cccc(/C=N/Nc2ccc(Cl)c(Cl)c2)c1 | / | / | 5µM* | / | /
O=C(NCc1cccc(Cl)c1)c1ccc(-n2ccnc2)c2ccoc12 | / | i | 40µM* | / | /
COCCn1c(C)cc(C2=NNC(=Nc3ccccc3)SC2)c1C | 0% | 10µM* | -59% | 26% | 0%
O=C(O)CCc1ccc(S(=O)(=O)Nc2cccc3c2CCCC3)cc1 | / | / | 0% | / | /
Nc1ccc(-c2cc(C(=O)O)c3ccccc3n2)cc1 | / | / | 18µM* | / | /
NNc1nc2ccc(Cl)cc2s1 | 9%[15.4 µM] | i | 7.1µM* | ? | 7%
COc1cc(NS(=O)(=O)c2ccc(NC(=S)NC(=O)c3ccc(F)cc3)cc2)nc(OC)n1 | 4%[15.4 µM] | ? | 18µM* | -27% | 10%
N#Cc1ccc(S(=O)(=O)N2CCCCCCNC(=O)[C@@H]3CCC[C@@H]32)cc1 | / | / | 27% | / | /
COc1ccnc(-c2nnc3ccc(N4CCc5ccccc5CC4)nn23)c1 | / | / | 50µM* | / | /
CC1CCc2c(c(-c3ccc(O)cc3)nc3ccc4ccccc4c23)C1 (configuration not stated) | / | / | -5% | / | /
Cc1ccccc1NC(=O)C1=Cc2sc3c(c2CS1)CCCC3 | / | / | 20µM* | / | /
Cn1cnnc1CC1CCN(c2ncc(C(F)(F)F)cc2Cl)CC1 | / | / | 32% | / | /
COCCCNc1nc2ccccc2nc1NS(=O)(=O)c1ccc(Cl)cc1 | 4% | i | 0% | 4% | 14µM*
O=c1c(-c2cccs2)nc2ccccc2n1C(c1ccccn1)c1nc2ccccc2[nH]1 (configuration not stated) | / | i | 40µM* | / | /
Cc1n[nH]c(C)c1S(=O)(=O)N1CCCC(C(=O)N2CCN(c3ccc(Cl)cc3)CC2)C1 (configuration not stated) | -45% | i | 0% | 35µM* | 0%
O=Cc1csc(-c2ccc(C(F)(F)F)cc2)n1 | / | / | 6% | / | /
O=C(NCC(c1cccs1)N1CCOCC1)c1cc2ccccc2oc1=O (configuration not stated) | -40% | i | 18µM*! | -6% | /
COc1cc(OC)c(OC)cc1/C=C(/C#N)C(=O)c1c(Cl)cccc1Cl | / | / | 5% | / | /
CC(=O)NC(=S)NNC(=O)c1ccc(C(C)(C)C)cc1 | / | / | -32% | / | /
O/N=C/c1ccc(OCc2ccccc2)c(Br)c1 | 12% | i | -4% | -18% | ?
CCN(CC)c1cc(Cl)c2nonc2c1N | -1%[15.4 µM] | i | ? | 12% | 0%
CCCn1c(=O)n(CC(=O)Nc2ccccc2)c(=O)c2c1nc(C)n2CCOC | / | / | -9% | / | /
Cc1ccc(SCC(=O)NC(C)(C#N)C2CC2)c(C)c1 (configuration not stated) | / | / | 35µM* | / | /
Cc1nn2c(c1-c1cccnc1N1CCOCC1)N(CCc1ccccc1)CCC2 | / | / | 20µM* | / | /
Cc1cccc(N/N=C/c2ccncc2)c1 | -5%[15.4 µM] | i | 45µM* | 15% | -41%
